Experimental data reported in the antibiotic and cytotoxicity screens of Wong et al. (2023).
Screen size: about 39,000 compounds; about 3,300 (8.5%) were called active. The entries come from a sample that favours actives as a whole.

Test system: HepG2
Test: cytotoxicity call (relative viability < 0.9)
Details: 10 µM

| SMILES | cytotoxicity call |
| --- | --- |
| COC(=O)[C@@H](N)Cc1ccc(-n2cc(CCC(=O)NO)nn2)cc1 | active |
| Cc1noc(C)c1NC(=O)Nc1ccc2c(c1)C(=O)N([C@@H](C)CO)C[C@H](C)[C@@H](CN(C)C(=O)C1CCCCC1)OCCCC[C@@H](C)O2 | inactive |
| COCCNC(=O)C[C@@H]1CC[C@@H]2[C@H](COC[C@@H](O)CN2S(=O)(=O)c2ccccc2C)O1 | inactive |
| C[C@@H]1CN([C@@H](C)CO)C(=O)Cc2cc(NC(=O)Nc3cccc4ccccc34)ccc2O[C@H]1CN(C)Cc1ccncc1 | inactive |
| C[C@@H]1CCCCO[C@@H](CN(C)S(=O)(=O)c2cccs2)[C@@H](C)CN([C@@H](C)CO)C(=O)c2cc(NC(=O)C3CCCCC3)ccc2O1 | inactive |
| C[C@H](CO)N1C[C@H](C)[C@H](CN(C)Cc2ccccc2)OCCCC[C@H](C)Oc2ccc(NC(=O)Nc3cccc4ccccc34)cc2C1=O | inactive |
| O=C(C[C@@H]1CC=CCC[C@@H](Cc2ccc(F)cc2)C(=O)OC[C@H](Cc2c[nH]c3ccccc23)NC1=O)N[C@@H](CO)Cc1ccccc1 | active |
| C[C@H](CO)N1C[C@H](C)[C@H](CN(C)S(=O)(=O)c2cn(C)cn2)Oc2ncc(-c3ccccc3)cc2C1=O | inactive |
| Cc1cccc(CN(C)C[C@@H]2Oc3ncc(-c4cccc(C(F)(F)F)c4)cc3C(=O)N([C@H](C)CO)C[C@@H]2C)c1 | inactive |
| COc1ccc(NC(=O)Nc2ccc3c(c2)C(=O)N([C@@H](C)CO)C[C@H](C)[C@H](CN(C)Cc2ccc(C(=O)O)cc2)OCCCC[C@H](C)O3)cc1 | inactive |
| O=C(C[C@@H]1CC[C@@H]2[C@H](COC[C@@H](O)CN2S(=O)(=O)c2ccc(Cl)cc2)O1)NCc1ccncn1 | inactive |
| C[C@@H]1CCCCO[C@@H](CN(C)C(=O)NC2CCCCC2)[C@H](C)CN([C@@H](C)CO)C(=O)c2cc(NC(=O)Nc3ccc(C(F)(F)F)cc3)ccc2O1 | inactive |
| COc1ccc(C#Cc2ccc([C@H]3[C@@H](CO)N4CCCCN(S(=O)(=O)c5cn(C)cn5)C[C@H]34)cc2)cc1 | inactive |
| COC(=O)[C@@H]1C(=O)NC[C@H]1c1ccccc1 | inactive |
| C[C@H]1CN([C@@H](C)CO)C(=O)c2cc(NC(=O)CCN3CCOCC3)ccc2O[C@H]1CN(C)C(=O)Nc1ccc2c(c1)OCO2 | inactive |
| C[C@H]1CCCCO[C@@H](CN(C)C(=O)Nc2ccc(C(F)(F)F)cc2)[C@@H](C)CN([C@@H](C)CO)C(=O)c2cc(NS(=O)(=O)c3cn(C)cn3)ccc2O1 | inactive |
| O=C(COP(=O)(O)O)[C@H](O)[C@@H](O)COP(=O)(O)O | inactive |
| C[C@@H]1CCCCO[C@@H](CN(C)Cc2ccncc2)[C@@H](C)CN([C@@H](C)CO)C(=O)c2cc(NC(=O)Nc3ccc(C(F)(F)F)cc3)ccc2O1 | inactive |
| CC(C)NC(=O)Nc1cccc2c1O[C@@H](CN(C)Cc1ccc3c(c1)OCO3)[C@@H](C)CN([C@@H](C)CO)C2=O | inactive |
| COc1ccc(CN(C)C[C@H]2OCCCC[C@@H](C)Oc3ccc(NS(=O)(=O)c4ccc(OC)cc4)cc3C(=O)N([C@H](C)CO)C[C@H]2C)cc1 | inactive |
| N[C@H](c1ccc2c(c1)OCCO2)c1ccco1 | inactive |

| SMILES | cytotoxicity call |
| --- | --- |
| S=c1[nH]nc(C2CCCCC2)[nH]1 | inactive |
| COc1ccc(NC(=O)Nc2ccc3c(c2)[C@H]2C[C@H](CC(=O)NCc4ccccn4)O[C@@H](CO)[C@H]2O3)cc1 | inactive |
| C[C@@H]1CN([C@H](C)CO)C(=O)Cc2cc(NC(=O)Nc3ccc(F)cc3)ccc2O[C@@H]1CN(C)Cc1ccc(Cl)c(Cl)c1 | active |
| C[C@@H]1CN([C@@H](C)CO)C(=O)c2cc(NC(=O)Cn3cnnn3)ccc2O[C@@H]1CN(C)C(=O)Nc1ccccc1 | inactive |
| COc1ccccc1C#Cc1cnc2c(c1)C(=O)N([C@@H](C)CO)C[C@@H](C)[C@H](CN(C)S(=O)(=O)c1cn(C)cn1)O2 | active |
| O=C(C[C@@H]1CC[C@H](NC(=O)CN2CCOCC2)[C@H](CO)O1)NCCc1ccncc1 | inactive |
| C[C@H]1CN([C@@H](C)CO)C(=O)Cc2cc(NS(=O)(=O)c3ccc(Cl)cc3)ccc2O[C@H]1CN(C)Cc1ccc(Oc2ccccc2)cc1 | active |
| Cc1ccc(S(=O)(=O)N(C)C[C@@H]2Oc3c(NS(=O)(=O)c4ccccc4)cccc3C(=O)N([C@H](C)CO)C[C@@H]2C)cc1 | inactive |
| CC(C)NC(=O)Nc1ccc2c(c1)CC(=O)N([C@@H](C)CO)C[C@H](C)[C@H](CN(C)S(=O)(=O)c1cccs1)O2 | inactive |
| COc1ccc(S(=O)(=O)N(C)C[C@H]2Oc3ccc(NC(=O)C4CC4)cc3C(=O)N([C@@H](C)CO)C[C@@H]2C)cc1 | active |
| CC(=O)NCCCC[C@@H]1NC(=O)[C@H]2C[C@@H](C(=O)NCCCC[N+](C)(C)C)[C@@H](c3ccc(O)cc3)N2C1=O | active |
| Cc1nnc(SCC2=C(C(=O)O)N3C(=O)[C@@H](N)[C@H]3SC2)s1 | inactive |
| COc1ccc(-c2oc3cc(OC)c(OC)c(OC)c3c(=O)c2OC)cc1OC | active |
| Cc1noc(C)c1NC(=O)N(C)C[C@H]1Oc2ccc(NS(C)(=O)=O)cc2CC(=O)N([C@@H](C)CO)C[C@@H]1C | inactive |
| CC1(O)CCC(C(C)(C)O)CC1.O (configuration not stated) | inactive |
| C[C@@H]1CCCCO[C@H](CN(C)Cc2ccc(C(F)(F)F)cc2)[C@H](C)CN([C@@H](C)CO)C(=O)c2cc(NS(=O)(=O)c3cccs3)ccc2O1 | active |
| C[C@@H]1CN([C@@H](C)CO)C(=O)c2cc(N(C)C)ccc2O[C@@H](C)CCCCO[C@@H]1CN(C)S(=O)(=O)c1cn(C)cn1 | inactive |
| COc1ccc(NC(=O)N(C)C[C@@H]2Oc3ccc(NS(C)(=O)=O)cc3C(=O)N([C@H](C)CO)C[C@@H]2C)cc1 | inactive |
| C[C@@H]1CCCCO[C@@H](CN(C)CC2CCCCC2)[C@@H](C)CN([C@H](C)CO)C(=O)c2cc(NC(=O)Nc3ccc(F)cc3)ccc2O1 | inactive |
| Cc1ccc(S(=O)(=O)Nc2cccc3c2O[C@H](CN(C)C(=O)Nc2cccc4ccccc24)[C@@H](C)CN([C@@H](C)CO)C3=O)cc1 | active |
| NCc1ccc2occc2c1 | inactive |
